Here are results for 88 compounds from PMC4336329 (PLoS ONE, 2015).

Screen size: about 310,000 compounds; about 14,000 (4.5%) showed an effect of 50% or more. The effect is printed as a negative number. This excerpt belongs to a sample that is enriched for strong results.
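Further: peak tail current of the secondary pulse compared with the same well before compound.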

In the assay the target is human ether-à-go-go-related gene (hERG) potassium channel (human, UniProt Q12809). Put plainly: primary screen, population patch clamp on CHO cells stably expressing hERG; higher = less effect of the substance.
Sequence of human ether-à-go-go-related gene (hERG) potassium channel (Q12809 whole entry, looked up): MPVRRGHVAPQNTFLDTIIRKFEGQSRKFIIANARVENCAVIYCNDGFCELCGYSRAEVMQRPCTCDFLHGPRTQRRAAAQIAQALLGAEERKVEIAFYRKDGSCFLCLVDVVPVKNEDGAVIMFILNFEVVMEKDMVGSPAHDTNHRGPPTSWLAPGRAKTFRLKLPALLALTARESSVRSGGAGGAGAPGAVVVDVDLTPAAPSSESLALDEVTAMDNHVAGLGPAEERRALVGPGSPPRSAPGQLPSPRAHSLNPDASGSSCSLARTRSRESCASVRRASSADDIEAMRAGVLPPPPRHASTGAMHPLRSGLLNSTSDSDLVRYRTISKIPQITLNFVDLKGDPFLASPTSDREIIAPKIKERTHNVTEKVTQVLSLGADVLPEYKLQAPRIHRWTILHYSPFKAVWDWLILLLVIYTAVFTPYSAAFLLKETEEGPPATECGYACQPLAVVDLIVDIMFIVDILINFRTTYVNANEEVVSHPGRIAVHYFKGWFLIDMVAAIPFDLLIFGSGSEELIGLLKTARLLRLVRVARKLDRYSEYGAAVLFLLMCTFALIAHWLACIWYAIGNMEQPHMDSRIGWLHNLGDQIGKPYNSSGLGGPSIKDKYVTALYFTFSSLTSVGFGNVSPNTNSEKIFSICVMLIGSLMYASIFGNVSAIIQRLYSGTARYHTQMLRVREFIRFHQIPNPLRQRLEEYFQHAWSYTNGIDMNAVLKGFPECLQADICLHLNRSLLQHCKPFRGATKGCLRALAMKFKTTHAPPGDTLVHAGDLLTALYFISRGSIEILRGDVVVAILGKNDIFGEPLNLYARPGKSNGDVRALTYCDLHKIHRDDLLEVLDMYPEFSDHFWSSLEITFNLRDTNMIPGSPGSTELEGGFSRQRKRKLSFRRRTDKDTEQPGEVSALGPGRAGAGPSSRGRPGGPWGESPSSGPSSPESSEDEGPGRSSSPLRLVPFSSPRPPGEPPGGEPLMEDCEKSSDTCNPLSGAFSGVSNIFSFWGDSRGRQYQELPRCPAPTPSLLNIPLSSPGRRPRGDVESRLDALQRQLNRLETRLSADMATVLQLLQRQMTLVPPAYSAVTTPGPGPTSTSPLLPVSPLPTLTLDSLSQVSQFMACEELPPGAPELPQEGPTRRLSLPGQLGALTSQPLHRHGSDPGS
Regarding `Nc1c2c(nc3cccc(Cl)c13)N(c1ccccc1)CC2`, the “hERG current change (%, negative = inhibition) at 10uM” value came to 31.7%.
The value for `COc1ccccc1OCCCn1cc(C(=O)C2CC2)c2ccccc21` was -2.64%; that for `O=C(Nc1ccccc1-c1ccccc1)NC1CC2CCCC(C1)N2CCc1ccccc1` (stereo not shown) was -53.3%.
With `Cc1cccc(NC(=O)CCn2nc(C)cc2C)c1` the figure was 9.02%; with `O=C(CN1C(=O)NC2(CCc3ccccc32)C1=O)NCC(F)(F)F` (stereo not shown), 2.18%.
As to `CN1CCN(C(=O)C23CCC(C)(c4nc5ccccc5nc42)C3(C)C)CC1` (stereo not shown), the “hERG current change (%, negative = inhibition) at 10uM” value is given as -53.3%.
The value for `CCSc1nnc2n(-c3ccc(OC)cc3)c(=O)c3c4c(sc3n12)CCCC4` was -6.75%; that for `COc1ccc(CCN(C)c2ccc(C(N)=O)cc2[N+](=O)[O-])cc1OC` was -6.3%.
With `CCOC(=O)N1CCN(Cc2nc(-c3ccc(C)cc3)no2)CC1` the figure was -17.6%; with `NC(=O)C1CCN(C(=O)c2cc(S(=O)(=O)N3CCOCC3)c(Cl)cc2Cl)CC1`, 8.61%; with `Cc1ccc(-c2cc(-c3ccccc3)c(C#N)c(Br)n2)cc1`, -4.18%.
Regarding `COc1ccc(C2=CC3=C(Br)C(=O)C(C)(O)C(=O)C3=CO2)cc1` (stereo not shown), the “hERG current change (%, negative = inhibition) at 10uM” value is listed as 11.9%.
The value for `O=C(Nc1cccc(C(F)(F)F)c1)NC1CCN(S(=O)(=O)c2ccc(F)cc2)CC1` was 12.2%; that for `O=C(CNCc1ccccc1)Nc1ccc(Oc2ccccc2)cc1` was -18.7%.
With `CC(=O)Nc1ccc(S(=O)(=O)N2CCSC2)cc1` the figure was 1.65%; with `O=C(NCc1ccc(OC(F)(F)F)cc1)C1CC2Cn3c(nc4ccccc43)C2N1c1ccccc1` (stereo not shown), -61.3%.
The value for `Cc1cc(C)c(S(=O)(=O)NCCCn2ccnc2)cc1C` was 4.04%; that for `CN1CCN(C(CNS(=O)(=O)c2ccc([N+](=O)[O-])cc2)c2ccc(F)cc2)CC1` (stereo not shown) was -67.6%.
Take `O=C(O)c1cccc([N+](=O)[O-])c1C(=O)Nc1cccc2ccccc12`: the “hERG current change (%, negative = inhibition) at 10uM” value is on record as 21.9%.
With `CC1(C(=O)Nc2nc3ccccc3s2)CC1(Br)Br` (stereo not shown) the figure was 13.5%; with `O=C(NCC(c1ccco1)N1CCCC1)c1ccccc1Sc1ccc(C(F)(F)F)cc1[N+](=O)[O-]` (stereo not shown), -55.4%.
Consider `Cc1cc(C)c2nc(N3CCC(C(=O)N4CCN(c5ncccn5)CC4)CC3)sc2c1`, for which the “hERG current change (%, negative = inhibition) at 10uM” value worked out at -0.141%.
Consider `O=C(CSc1nc2c(c(=O)n1-c1ccc(Cl)cc1)SCC2)N1CCOCC1`, for which the “hERG current change (%, negative = inhibition) at 10uM” value is listed as -14.2%.
With `O=C1/C(=N\S(=O)(=O)c2cccs2)C([n+]2ccccc2)=C([O-])c2ccccc21`, the “hERG current change (%, negative = inhibition) at 10uM” value is recorded as 33.6%.
The value for `COc1ccc(C(NC(=O)/C=C/c2ccco2)c2ccc(OC)cc2)cc1` was -13.3%; that for `Cc1cccc2c1-c1sc(C(=O)N3CCc4ccccc4C3)cc1CO2` was -2.75%.
On to `CCc1cc(Br)ccc1N1C(=O)C2CC=CCC2C1=O` (stereo not shown), for which the “hERG current change (%, negative = inhibition) at 10uM” value is on record as 5.21%.
The value for `CC(CCc1ccccc1)NC(=S)NC1CCCCC1` (stereo not shown) was 12%; that for `Cc1ccc2c(c1)cc(CN(Cc1ccc3c(c1)OCO3)C(=O)c1ccccc1)c1nnnn12` was -11.5%; that for `C/C(=N\NC(=O)c1cccc(S(=O)(=O)N2CCCC2)c1)c1ccco1` was 14.1%.
Consider `Cc1cccc(NC(=O)c2ccccc2NC(=O)Cc2ccccc2)c1C`, for which the “hERG current change (%, negative = inhibition) at 10uM” value is 4.93%.
With `COc1ccc(OC)c(CN2CCN(S(=O)(=O)c3ccc(NC(C)=O)cc3)CC2)c1.O=C(O)C(=O)O` the figure was -3.01%.
The value for `Cc1nc2c(-c3ccc(F)cc3)c(C)nn2c(C)c1CCC(=O)N1CCC2(CC1)OCCO2` was -67.8%; that for `COc1cccc(-c2nc(CS(=O)(=O)CC(=O)NCCc3ccccc3)c(C)o2)c1` was 0.232%; that for `Cc1ccc(S(=O)(=O)[N-]c2nc3ccccc3nc2-n2cc[n+](Cc3ccccc3)c2)cc1` was 11%.
With `O=S(=O)(c1ccccc1OC(F)(F)F)N1CCN(c2ccnc3cc(Cl)ccc23)CC1` the figure was -18.4%; with `COC1CCCN(C(=O)c2ccc(OC3CCN(CCc4ccccc4)CC3)cc2)C1` (stereo not shown), -11.6%.
`CCOC(=O)N1CCN(CCC(=O)Nc2ccc(F)c(F)c2)CC1`: the “hERG current change (%, negative = inhibition) at 10uM” value is reported as 0.204%.
With `CC(=O)Nc1ncc(Cc2cc(Cl)ccc2Cl)s1` the figure was -1.4%.
With `Cc1ccc(NC(=O)CN2CCc3ccccc3C2)cc1` the figure was -30.3%; with `CN1CCC(=O)N([C@H](CN=[N+]=[N-])c2ccccc2)CC1`, 6.65%; with `CC(C)(C)C(=O)N1CCN(c2nc3ccc(Cl)cc3s2)CC1`, -12.2%.
As for `c1ccc(-n2nnnc2Cc2nnnn2-c2ccccc2)cc1`, the “hERG current change (%, negative = inhibition) at 10uM” value was determined as 50.3%.
Consider `Cc1ccc(CN2CCN(Cc3ccc(-n4cccn4)cc3)CC2CCO)cc1` (stereo not shown), for which the “hERG current change (%, negative = inhibition) at 10uM” value is -78.1%.
With `COc1cc(CN2CCC(C(=O)NCC(C)(C)CN(C)C)CC2)ccc1OCc1ccccc1.O=C(O)C(=O)O`, the “hERG current change (%, negative = inhibition) at 10uM” value is recorded as 13.6%.
Regarding `CCCCOC(=O)Cn1c(=N)n(CCC)c2ccccc21.Cl`, the “hERG current change (%, negative = inhibition) at 10uM” value is on record as -31.5%.
With `O=C(CN1CCC(C(=O)c2cccc(Cl)c2)CC1)Nc1ccc(C(=O)O)cc1` the figure was 16%; with `CCOc1ccc2nc(N3CCOCC3)nc(C)c2c1`, 3.2%; with `CC(C)NC(=O)CN1C(=O)NC(CCc2ccccc2)C1=O` (stereo not shown), 5.75%.
With `COc1ccc(-c2[nH]ncc2-c2nc(C)cs2)c(O)c1`, the “hERG current change (%, negative = inhibition) at 10uM” value is reported as 13.5%.
The value for `O=C(NCCCn1ccnc1)c1cn(-c2ccccc2)nc1-c1ccccc1` was -47.1%; that for `CC(=O)c1ccc(N2CCN(C(=O)Nc3ccc(F)cc3)CC2)cc1` was -24.5%.
The value for `CC(=O)c1ccc(NC(=O)CSc2ccc3nnc(-c4cccnc4)n3n2)cc1` was -28.8%; that for `O=[N+]([O-])c1ccc(OCC(O)CN(CCO)CCO)cc1` (stereo not shown) was -54.8%.
The value for `COCCOc1ccc(C(F)(F)F)cc1NC(=O)c1ccccc1` was -10.9%; that for `COCCn1c(SCC(=O)Nc2cc(C)on2)nc2c(c1=O)SC(C)C2` (stereo not shown) was 10.5%.
Regarding `O=C(N/C(=C\c1ccccc1)C(=O)N1CCCCC1)c1ccc(Br)o1`, the “hERG current change (%, negative = inhibition) at 10uM” value was 15.8%.
The value for `Cc1ccc(Cl)cc1NC(=S)N(CCN(C)C)Cc1cccs1` was -0.292%; that for `O=C(CN1CCN(C(=O)c2cccc(S(=O)(=O)N3CCCC3)c2)CC1)Nc1ccccc1Cl` was -66.8%; that for `Cc1cc(C)n(-c2ccc(C(=O)N3CCN(c4ccccn4)CC3)cc2)n1` was -32.5%.
With `O=C(/C=C/c1ccccc1)Nc1cc(NC(=O)/C=C/c2ccccc2)cc(C(=O)O)c1` the figure was 21.4%.
The value for `COc1ccc2c(c1OC)C(=O)N(c1nc(SC)n[nH]1)C2=O` was 18.3%.
With `CCN(CC)S(=O)(=O)c1ccc(N2CCOCC2)c(NC(=O)c2cccc3c(=O)c(C)c(-c4ccccc4)oc23)c1`, the “hERG current change (%, negative = inhibition) at 10uM” value is on record as -55%.
The value for `O=C(OCc1nnc(-c2ccccc2)o1)C1CC(=O)N(c2ccccc2)C1` (stereo not shown) was -21.5%; that for `Cc1ccc(C#CC[N+]2(CC#Cc3ccc(C)cc3)CCCCC2)cc1.[Br-]` was -106%; that for `Cc1cc(N)n(-c2nc(-c3cccnc3)nc3ccccc23)n1` was -27.4%.
The value for `CC(NC(=O)C1CCC(CNC(=O)[C@@H]2Cc3ccccc3CN2)CC1)c1ccccc1` (stereo partly shown) was -4.23%; that for `COC(=O)c1cccc(CSc2nnc(C)s2)c1` was -1.67%; that for `CCC(C)NC(=O)Nc1ccccc1F` (stereo not shown) was -24.5%.
The value for `CCSc1nc(O)cc(=O)n1-c1ccc(OC)cc1` was 3.73%; that for `CCCn1c(SCc2cc(=O)[nH]c3ccccc23)nc2c1c(=O)n(C)c(=O)n2C` was -7.61%; that for `CCC(C)c1ccccc1N1CC(C(=O)NCCC2=CCCCC2)CC1=O` (stereo not shown) was 8.97%.
As to `COc1ccc(C2=NS(=O)(=O)N(C)C(C(=O)N3CCCCC3)=C2)cc1OC`, the “hERG current change (%, negative = inhibition) at 10uM” value was -4.54%.
The value for `C/C(=N\Nc1ccccn1)c1ccc(OC(F)F)cc1` was -71.3%.
`CCCn1nnnc1NCc1ccc(N(C)C)cc1`: the “hERG current change (%, negative = inhibition) at 10uM” value was 1.95%.
In the case of `O=C(COC(=O)c1cc(=O)c2ccccc2o1)Nc1ccc2ccccc2c1`, the “hERG current change (%, negative = inhibition) at 10uM” value is listed as 17.6%.
The value for `O=C(NCCc1ccccc1F)C1CCC(=O)N(Cc2ccc(Cl)cc2)C1` (stereo not shown) was -32.5%; that for `COc1ccc(S(=O)(=O)NC(C)C(=O)NCc2ccccn2)cc1Cl` (stereo not shown) was 7.6%; that for `CC(=O)N1CCN(c2ccnc3cc(Cl)ccc23)CC1` was -50.4%.
As to `Cc1cc(C)c(NC(=O)CCCN2CCOCC2)c(C)c1`, the “hERG current change (%, negative = inhibition) at 10uM” value is reported as 13.1%.
With `C=CCn1c(SCn2nnc3ccccc3c2=O)nnc1-c1ccc(Br)cc1` the figure was -62.7%; with `CN1CCN(C(=O)CN(Cc2ccccc2)S(C)(=O)=O)CC1`, 25.7%.
With `Cc1cc(N(C)C)nc(Nc2ccccc2)n1` the figure was -56.8%.
With `CC(=O)c1ccc(N2CCN(C(=O)Nc3ccc(C(C)C)cc3)CC2)cc1` the figure was -63.7%; with `COCCN(C(=O)C1CC1)c1nnc(-c2cccc(C)c2)s1`, -6.82%.
On to `CCc1ccccc1N/N=C(/C)c1c(O)cc(C)oc1=O`, for which the “hERG current change (%, negative = inhibition) at 10uM” value is listed as -1.91%.
With `O=[N+]([O-])c1ccc(SCCc2cc[nH+]cc2)cc1.[Cl-]` the figure was -53.7%.
The value for `Cc1nc2sc(C)c(C)c2c(=O)[nH]1` was 13.7%.
